Our source for the Percent Effect values is ChEMBL document CHEMBL3988442, “University of Dundee, Small-Polar-MMV Screening Library” (2021).

For the experiment, the target named is T1, Arginase-2, mitochondrial (Homo sapiens) (UniProt P78540).
T1 sequence (whole entry): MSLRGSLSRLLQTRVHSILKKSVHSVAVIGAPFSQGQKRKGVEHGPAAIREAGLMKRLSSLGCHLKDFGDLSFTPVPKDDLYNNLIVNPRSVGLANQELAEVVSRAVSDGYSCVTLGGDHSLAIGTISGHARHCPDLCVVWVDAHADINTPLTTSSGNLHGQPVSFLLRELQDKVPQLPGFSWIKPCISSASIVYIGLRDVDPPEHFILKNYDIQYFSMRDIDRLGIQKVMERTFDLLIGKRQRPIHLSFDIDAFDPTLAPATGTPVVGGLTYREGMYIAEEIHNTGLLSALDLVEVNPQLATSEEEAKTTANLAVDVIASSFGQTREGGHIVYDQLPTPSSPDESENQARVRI
The experiment is described as follows: in vitro enzyme assay to detect the production of urea directly proportional to the activity of Arginase II. The format is functional. Details: scale not given: in the data most compounds retested in dose-response had high values. As to conditions: 30 µM.
Consider `NC(=O)CCCNC(=O)c1cc(Br)c2c(c1)OCCO2`, for which the Percent Effect was found to be 3.78%. Take `Cc1cc(NC(=O)C2CN(Cc3ccccc3)CCO2)ccn1` (stereo not given): the Percent Effect stood at 3.78%. Next, `c1ccc(OC2COC3(CCN(CC4CC4)CC3)C2)nc1` (stereo not given): -16.8%; `CC(C)NC(=O)[C@]12COC[C@H]1CN(Cc1cnn(C)c1)C2`: -13.5%. Next, `O=C(NCCO)c1coc(CN2CCN(c3ccccc3F)CC2)n1`: -8.11%; `Cc1cc(CN(Cc2ccccc2)CC(O)c2cccs2)on1` (stereo not given): 3.78%; `CC(C)CN1CCC(NC(=O)c2ccc(F)cc2F)CC1`: 7.03%. Consider `COc1ccc(C(=O)N2C[C@@H](C(=O)O)[C@H](c3cccc(F)c3)C2)c(O)c1`, for which the Percent Effect came to 7.03%.

As to `Cc1nn(C)cc1C(=O)N1CCCC(c2nccn2Cc2cscn2)C1` (stereo not given), the Percent Effect is -12.4%. Then `CN(C)c1ncccc1NC(=O)C1CN(Cc2ccccc2)CCO1` (stereo not given), with -8.11%; and `CN(Cc1ccco1)[C@@H]1CN(Cc2ccc(F)cc2)[C@@H]2CCCO[C@H]12`, with 2.7%; and `Cn1cc(CC2CCN(C(=O)NCCCc3ccc(O)cc3)C2)cn1` (stereo not given), with 7.03%.

As to `CCn1ccnc1C1CCCN(C(=O)c2sc(C)nc2C)C1` (stereo not given), the Percent Effect stood at 2.7%. As to `CN(Cc1cccnc1)C1CC2(CCN(Cc3ccccn3)CC2)C1`, the Percent Effect worked out at 2.7%.

As for `Cc1nc(NCC2CC2)nc2c1COCC21CCN(S(=O)(=O)C2CC2)C1` (stereo not given), the Percent Effect was 7.03%. In the case of `CN(C)C(=O)CN1CCCC(c2cncc(-c3cccc(Cl)c3)n2)C1` (stereo not given), the Percent Effect was found to be 1.62%. Next, `CCn1c(NCc2ccc(OC)cc2)nc2c(C)nn(C)c2c1=O`: -4.87%; `Fc1ccc(CNCc2nnc3n2CC(C(F)(F)F)CC3)cc1` (stereo not given): -13.5%; `CCn1c(NCc2ccccn2)nc2c(C)nn(C)c2c1=O`: -5.95%. As for `CN(CC(=O)N1CCCC1c1noc(C2CC2)n1)S(C)(=O)=O` (stereo not given), the Percent Effect worked out at 3.78%. In the case of `CNC(=O)[C@@H]1C[C@H]2CN(C(=O)c3ccco3)C[C@H]2N1C(C)C`, the Percent Effect turned out to be 9.19%. Then `Cc1cnc(C(=O)N2CCCC(c3nccn3Cc3cscn3)C2)cn1` (stereo not given), with -5.95%; and `O=C(c1coc(CN2CCN(c3ccccc3F)CC2)n1)N1CC=CC1`, with 5.95%; and `CC(C)(C)OC(=O)Cn1cccc(S(=O)(=O)N2CCCCCC2)c1=O`, with 5.95%. On to `Cc1cc(F)c(C(C(=O)O)N2CCN(Cc3ccccn3)CC2)cc1Cl` (stereo not given), for which the Percent Effect came to 5.95%. Turning to `CN(Cc1ccco1)[C@@H]1CN(CC2CCOCC2)C[C@@H]2CCCO[C@@H]21`, the Percent Effect turned out to be 7.03%. Regarding `CCOC(=O)Cn1cccc(S(=O)(=O)N2CCCC2)c1=O`, the Percent Effect was -11.3%. Then `Cc1ccoc1CNCc1nnc2n1CC(C(F)(F)F)CC2` (stereo not given), with 3.78%; and `CNC(=O)[C@H]1C[C@@H]2CN(C(=O)c3ccoc3)C[C@@H]2N1S(C)(=O)=O`, with 10.3%; and `Cc1ccc(C(=O)N(CCC#N)Cc2ccccn2)cc1C`, with 3.78%. With `COc1cc(C(=O)N(CCC#N)Cc2ccccn2)ccc1C`, the Percent Effect was 2.7%.

As to `O=C(Cn1nc2c(cc1=O)CCCC2)NC(Cc1ccccc1)C(=O)O` (stereo not given), the Percent Effect is -13.5%. Next, `Cc1nnsc1C(=O)N1CCCC(c2nccn2Cc2cscn2)C1` (stereo not given): -2.7%; `CC1CCN(S(=O)(=O)c2cccn(CC(=O)NC(C)(C)C)c2=O)CC1`: 8.11%; `CN(Cc1cccnc1)C1CC2(CCN(Cc3cccnc3)CC2)C1`: -12.4%.

Take `CC(C)CS(=O)(=O)CC(=O)N1CCCC1c1noc(C2CC2)n1` (stereo not given): the Percent Effect came to 5.95%. Then `COCc1csc(NC(=O)N2CCC(Cc3cnn(C)c3)C2)n1` (stereo not given), with 2.7%; and `CN(Cc1ccccn1)C1CC2(CCN(Cc3ccccn3)CC2)C1`, with -16.8%; and `CC1=Nc2c(c(=O)[nH]n2C2CCCC2)C(c2cccnc2)S1` (stereo not given), with 7.03%. Then `O=C(Cn1ccc2c(Cl)cccc21)N1CCCC1`, with 8.11%.
